Reference: PubChem BioAssay (NCATS)
Inconclusive results are not listed. Active and inactive are the calls of the source. Calls follow the shape of the full dose curve; tested in HEK293 reporter line.

assay: qHTS for Inhibitors of the Functional Ribonucleoprotein Complex (vRNP) of Lymphocytic Choriomeningitis Arenaviruses (LCMV): Viability assay - alamar blue signal for LCMV Primary Screen (AID 1347085); conditions: alamar blue viability counter-screen, LCMV vRNP screen cells; series mostly up to 57.5 µM; activity change, negative = lower viability: at the top concentration; also: nearly all actives have a fitted effect of over 80% in size
% is scaled to controls: 0 for no effect and ±100 for the full control effect; potency is read from the fitted curve at half-maximal effect.

SMILES	activity change, negative = lower viability	Potency
COc1ccc(-c2coc3cc(O)ccc3c2=O)cc1OC	-1.4% (inactive)	
C#CCCC[C@@H]1OC(=O)CNC(=O)C([C@@H](C)CC)NC(=O)[C@@H]2CCCN2C(=O)C([C@@H](C)CC)OC(=O)[C@H](Cc2ccccc2)N(C)C(=O)[C@H](C(C)C)NC(=O)C1(C)C (stereo not given in full)	8.09% (inactive)	
c1ccc(-c2ccncc2)cc1	3.51% (inactive)	
C=C1C(=O)O[C@H]2C[C@]3(C)C([C@@H](OC(=O)/C(C)=C/C)[C@H]12)[C@](C)(O)CC[C@H]3O (stereo not given in full)	-9.11% (inactive)	
C=C1[C@@H]2C[C@]3(C(CC2=O)[C@]24C5C[C@H]3[C@H]2N(CC)C[C@]5(C)CC[C@@H]4O)[C@@H]1O (stereo not given in full)	16.3% (inactive)	
O=c1ccn([C@H]2C[C@H](O)[C@@H](CO)O2)c(=O)[nH]1	4.73% (inactive)	
O=C1C=C(O)c2c(O)cc(O)c(O)c2C1=O	-27.7% (inactive)	
CC1CCC[C@H](O)CCCCCc2cc(O)cc(O)c2C(=O)O1 (stereo not given in full)	-7.81% (inactive)	
CCCCCCCC(=O)C(C)C(=O)N(C)[C@H](Cc1ccc(OC)cc1)C(=O)N(C)[C@H](C(N)=O)C(C)C (stereo not given in full)	1.84% (inactive)	
COc1c2n(C)ccc3c-2n(c(=O)c1=O)c1ccccc31	3.17% (inactive)	
CCCCCCCCCCCCCCCC(=O)OC(CO)CO	10% (inactive)	
O=c1c(-c2ccc(O)cc2)coc2cc(OC3O[C@H](CO)[C@H](O)[C@H](O)[C@H]3O)cc(O)c12 (stereo not given in full)		21.7 µM (active)
C[C@H]1CC[C@@H]2[C@@H](C)[C@H]3C(C[C@H]4C5CC[C@H]6C[C@@H](O)CC[C@]6(C)C5CC[C@]34C)N2C1 (stereo not given in full)	8.35% (inactive)	
Cc1nc(C)c(C)nc1C	4.82% [at 115 µM] (inactive)	
c1ccc(CN(Cc2ccccc2)Cc2ccccc2)cc1	18.4% [at 115 µM] (inactive)	
